# Reference: PubChem BioAssay (NCATS)
# Records with an inconclusive call do not appear. Entries that show only a call come without a potency. Active and inactive are the calls of the source. Calls come from the whole dose curve; as a rule, active = well fitted inhibition curve with a large enough effect; inconclusive = small, poorly fitted or top-dose-only effect; inactive = flat fitted curve, though single readings scatter.
# Assay: qHTS to identify inhibitors of the type 1 interferon - major histocompatibility complex class I in skeletal muscle: primary screen against the NCATS Pharmaceutical Collection (AID 1347407)
# Settings: human skeletal muscle cells, IFN-b-induced MHC-I HiBiT luminescence, 24 h; series mostly up to 45.9 µM
# Description: Assay Submitter (PI): Travis B. Kinder Ph.D. & James Inglese Ph.D.
# Assay Development and Screening Technology Laboratory (ADST)
# National Center for Advancing Translational Sciences (NCATS), Rockville, MD
# National Institute of Health (NIH), Bethesda, Maryland
# Idiopathic inflammatory myopathies, collectively referred to as myositis, are a group of rare autoimmune diseases characterized by skeletal muscle inflammation, weakness, and usually accompanied by systemic pathologies of the skin, lungs, or vasculature. Current immunosuppressive therapies and glucocorticoids are often not curative and are accompanied by harsh side effects, especially in children with juvenile myositis. We initiated a drug repurposing and development program to identify more targeted, less toxic therapeutics to treat myositis. Although its cause is not known, muscle from a subset of patients have an abundance of the inflammatory type 1 interferon (IFN) and a down-stream product major histocompatibility complex class I (MHC class I), which are both thought to contribute to damage and weakness. We conducted quantitative high throughput screening on 6,576 compounds (4,679 unique) through a series of cell-based assays to identify those that inhibit the IFN-stimulated expression of MHC class I in muscle precursor cells (myoblasts). The compound identification and evaluation strategy utilized a primary screen with reporter-tagged MHC class I in genome-engineered myoblasts, ATP content counter screen for viability, HLA-ABC immunofluorescence secondary screen, and HLA-B RT-qPCR tertiary screen.
# The primary screen utilized CRISPR/Cas9 genome-engineering of immortalized human myoblasts, C25cl48, where a pro-luminescent reporter HiBit was fused to the C-terminus of endogenous MHC class I allele HLA-B*08:01 (HLA-B HiBit myoblasts). HiBit is an 11 amino acid fragment of NanoLuc luminescent reporter (Promega Corporation), and when complexed to the larger LgBit fragment, the reconstituted enzyme produces light in the presence of furimazine substrate (Schwinn et al., 2018). Briefly, HLA-B HiBit myoblasts were plated into 1536-well plates, treated with 4.0 ng/ml human IFN-beta and 2,816 compounds from the NCATS Pharmaceutical Collection (NPC) that contains all drugs approved in the US, EU, and Japan (Huang et al., 2011) in an 8-point, 1:5 titration with a high final concentration of 46 uM. After 24 hrs of treatment, cells were assayed by Nano-Glo HiBiT Lytic Detection System (Promega) and luminescence measured by a ViewLux 1430 Ultra HTS (Perkin Elmer).
# Huang R, Southall N, Wang Y, Yasgar A, Shinn P, Jadhav A, Nguyen D-T, Austin CP. 2011. The NCGC pharmaceutical collection: a comprehensive resource of clinically approved drugs enabling repurposing and chemical genomics. Sci Transl Med 3:80ps16. doi:10.1126/scitranslmed.3001862
# Schwinn MK, Machleidt T, Zimmerman K, Eggers CT, Dixon AS, Hurst R, Hall MP, Encell LP, Binkowski BF, Wood K V. 2018. CRISPR-Mediated Tagging of Endogenous Proteins with a Luminescent Peptide. ACS Chem Biol 13:467-474. doi:10.1021/acschembio.7b00549
# PROTOCOL TABLE (as described by Inglese et al., 2007)
# SEQUENCE No. (e.g., 1, 2, 3, etc.); […] (e.g., Cells, Incubation, Reagent, etc.); VALUE; DESCRIPTION
# 1a; Cells; 5 uL; Use a Multidrop Combi (Thermo Scientific) to seed 350 cells/well into nine Greiner 1536 well white/solid bottom, high base, TC plates in 5 ul/well of iHSKM growth medium (GM) without dexamethasone into columns 1+2. Add metal lids with gas-exchange holes
# 1b; Cells; 5 uL; Use a Multidrop Combi (Thermo Scientific) to seed 350 cells/well into nine Greiner 1536 well white/solid bottom, high base, TC plates in 5 ul/well of iHSKM GM without dexamethasone + 4 ng/ml IFN-b into columns 3 - 48. Add metal lids with gas-exchange holes
# 2; Incubate; 1 hr; Incubate at 37 C, 5% CO2, 95% RH
# […]
# Potency is the fitted concentration of half-maximal effect.
row,Structure (SMILES),Potency
1,[N-]=[N+]=CC(=O)OC[C@H](N)C(=O)O,inactive
2,Clc1ccccc1N1CCNCC1,inactive
3,COc1cc(CC(C)N)cc(OC)c1OC (stereo not given),inactive
4,c1ccc(N2CCNCC2)cc1,inactive
5,O=C1OC(CCN2CCCCC2)OC1(c1ccccc1)c1ccccc1 (stereo not given),inactive
6,C[C@H]1[C@@H]2Cc3ccc(O)cc3[C@@]1(C)CCN2C,inactive
7,ClCCN1CCCC1,inactive
8,COP(=S)(OC)Oc1ccc(SC)c(C)c1,inactive
9,NCCc1ccc(O)cc1,inactive
10,C[C@]12CCC(=O)C=C1CC[C@@H]1[C@@H]2CC[C@@]2(C)[C@H]1CC[C@]2(C)O,inactive
11,CCN(CC)C(=O)[C@@H]1C=C2c3cccc4[nH]cc(c34)C[C@H]2N(C)C1,inactive
12,O=C1c2ccccc2C(=O)c2ccccc21,inactive
13,C[C@]12CCC(=O)C=C1CC[C@@H]1[C@@H]2CC[C@]2(C)C(=O)CC[C@@H]12,inactive
14,Cc1ncsc1CCCl,inactive
15,COC(=O)[C@@H](N)CCCN/C(N)=N/[N+](=O)[O-],inactive
16,NC(=O)c1cc([N+](=O)[O-])cc([N+](=O)[O-])c1,inactive
17,CN(C)CCc1c[nH]c2cccc(OP(=O)(O)O)c12,inactive
18,CCc1cc2c(s1)-n1c(C)nnc1CN=C2c1ccccc1Cl,inactive
19,CCOC(=O)CC(SP(=S)(OC)OC)C(=O)OCC (stereo not given),inactive
20,Nc1nc(N)nc(NC2CC2)n1,inactive

row,Structure (SMILES),Potency
1,COP(=S)(OC)SCN1C(=O)c2ccccc2C1=O,inactive
2,CCCN(CCC)C(=O)Cc1c(-c2ccc(Cl)cc2)nc2ccc(Cl)cn12,inactive
3,Clc1cccc(SC2CCNCC2)n1,inactive
4,C[C@H](N)C(=O)c1ccccc1,inactive
5,CCC(C)(C)c1ccc(O)cc1,inactive
6,COc1cccc2c1C(=O)c1c(O)c3c(c(O)c1C2=O)C[C@@](O)(C(=O)CO)CC3OC1CC(N2CCOC(OC)C2)C(O)C(C)O1 (stereo not given in full),2.97 µM (active)
7,NC1=NC(=O)C(c2ccccc2)O1 (stereo not given),inactive
8,CC(C(=O)c1ccccc1)N(C)C (stereo not given),inactive
9,C[C@]12CC[C@H]3[C@@H](CC[C@@]45O[C@H]4C(O)=C(C#N)C[C@]35C)[C@H]1CC[C@H]2O,11.8 µM (active)
10,CCN[C@@H](C)Cc1ccccc1,inactive
11,O=C(O)c1ccc(=O)[nH]c1,inactive
12,CC(NC(C)(C)C)C(=O)c1cccc(Cl)c1 (stereo not given),inactive
13,CCCCCCC(=O)CCCCCC/C=C/C[C@@H](O)[C@H](O)[C@@](N)(CO)C(=O)O,inactive
14,Nc1ccccc1C(=O)O,inactive
15,CCN(CCO)CCn1c(Cc2ccccc2)nc2c1c(=O)n(C)c(=O)n2C,inactive
16,CC(=O)C1CCOC1=O (stereo not given),inactive
17,O=C1CN=C(c2ccccc2)c2cc([N+](=O)[O-])ccc2N1,inactive
18,CNCC(=O)c1ccc(O)c(O)c1,inactive
19,CC(C)c1cccc(C(C)C)c1O,inactive
20,COc1cc(CCN)cc(OC)c1OC,inactive
